Source: PubChem (National Center for Advancing Translational Sciences (NCATS))
A549 viability: Nrf2 qHTS screen for inhibitors: counterscreen for cytotoxicity. A549 ARE-Fluc cells, CellTiter-Fluor viability, 18-24 h. Potency, µM (top dose mostly 46 µM), actives largely listed as inhibitors. 390,000 tested, 0.16% active. AID 504648, 2011
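Cytotoxicity counterscreen: CellTiter-Fluor fluorescence was measured in A549 ARE_Fluc cells after 18-24 h of compound exposure in a concentration series. The subsequent BugLite luminescent read reports ARE-luciferase activity.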
IDH1 R132H inh: qHTS for Inhibitors of mutant isocitrate dehydrogenase 1 (IDH1): qHTS. Isocitrate dehydrogenase [NADP] cytoplasmic (Homo sapiens), O75874. IDH1-R132H enzyme, NADPH consumption, diaphorase/resazurin fluorescence. Potency, µM (titrated, usually from 76.6 µM), actives largely listed as inhibitors. 390,000 tested, 0.093% active. AID 602179, 2012; note: nearly all actives have a fitted effect of over 65% in size
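IDH1-R132H (0.5 ug/mL dispensed) in pH 7.5 Tris buffer was preincubated 30 min with compound, then given a substrate mix of 0.016 mM NADPH and 2 mM alpha-KG for 80 min at room temperature; remaining NADPH was read by diaphorase/resazurin fluorescence.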
LDHA inh: qHTS assay for inhibitors of human lactate dehydrogenase; AID 1347041, 2019; activity change, % (values are at about 110 or 230 µM); L-lactate dehydrogenase A chain (Homo sapiens), P00338; purified LDHA, NADH/diaphorase-resazurin fluorescence; active compounds read low; 480,000 tested, 0.15% active; in the data active = activity change below about -30%; inconclusive = mostly about -25% to -30%
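Human LDH5 (2 nM) was incubated with 0.06 mM NADH and 0.2 mM pyruvate for 5 min at room temperature in Tris pH 7.4. Remaining NADH was coupled through diaphorase/resazurin, and resorufin fluorescence was read at 0 and 20 min.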
Nrf2 inh: Nrf2 qHTS screen for inhibitors; A549 ARE-Fluc reporter, luciferase luminescence, 18-24 h; 360,000 tested, 2.1% active; Potency, µM (series often up to 46 µM), actives largely listed as inhibitors; note: nearly all actives have a fitted effect of over 60% in size
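In this cell-based qHTS, ARE-driven firefly luciferase in A549 cells reports Nrf2 activity; the luminescent signal after BugLite lysis is the measured value, with a prior CellTiter-Fluor read for cell health.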
Nrf2 ARE act: qHTS of Nrf2 Activators | AREc32 ARE-luciferase reporter (MCF7-derived line), luminescence, 24 h | Potency, µM (highest dose often 46.1 µM), most hits filed as activators | 410,000 tested, 0.31% active; note: nearly all actives have a fitted effect of over 65% in size
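AREc32_Fluc, 1000 cells/well, OPTI-MEM + 5% FBS, o/n 37 deg C 5% CO2; 23 nL cpd by pin tool, 24 hr; Steady-Glo 30 min RT, luminescence.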
12-LOX inh: Primary qHTS assay for inhibitors of human arachidonate 12S-lipoxygenase (ALOX12): Round 2 | Potency, µM (top dose mostly 108 µM), actives largely listed as inhibitors | purified 12hLO, xylenol orange hydroperoxide absorbance | 580,000 tested, 1.1% active
Target sequence (P18054 whole entry, looked up): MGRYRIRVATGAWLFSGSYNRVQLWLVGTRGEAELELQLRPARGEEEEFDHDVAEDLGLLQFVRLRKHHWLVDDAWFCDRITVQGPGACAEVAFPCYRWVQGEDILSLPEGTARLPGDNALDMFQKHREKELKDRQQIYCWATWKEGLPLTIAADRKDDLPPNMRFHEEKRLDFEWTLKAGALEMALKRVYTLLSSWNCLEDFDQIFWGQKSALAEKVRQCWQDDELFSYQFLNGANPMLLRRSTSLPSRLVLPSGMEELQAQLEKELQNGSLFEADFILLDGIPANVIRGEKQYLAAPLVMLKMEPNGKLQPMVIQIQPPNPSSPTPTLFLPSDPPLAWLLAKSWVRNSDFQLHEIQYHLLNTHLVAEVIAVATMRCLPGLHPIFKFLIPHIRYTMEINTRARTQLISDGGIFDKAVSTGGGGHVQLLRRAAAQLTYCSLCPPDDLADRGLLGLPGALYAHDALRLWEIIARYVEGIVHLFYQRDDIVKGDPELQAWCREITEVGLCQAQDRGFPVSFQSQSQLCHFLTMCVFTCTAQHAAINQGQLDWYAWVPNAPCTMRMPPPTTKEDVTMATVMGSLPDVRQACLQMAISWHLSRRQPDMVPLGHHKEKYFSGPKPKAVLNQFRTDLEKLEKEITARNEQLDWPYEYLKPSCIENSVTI
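Purified human 12hLO (150 nM final) in 25 mM Hepes, 0.01% Triton X-100, pH 7.0 was preincubated 15 min at room temperature with compound. Then 40 uM arachidonic acid was added, 30 min. Hydroperoxide was read by Fe-XO absorbance ratio 573/405 nm.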
Hits are given with their value; n = inactive; u = inconclusive; x = not tested or not shown; ! = a repeat was not active. Hits are enriched below; roughly 2.7% of the tested compounds scored in any of these assays. Unless noted, calls come from the whole dose curve; as a rule, active = well fitted curve in the direction sought with a large enough effect; inconclusive = small, poorly fitted or top-dose-only effect, or another doubt; inactive = no such curve, though single readings can be large; an effect the other way counts as inactive or inconclusive.

SMILES | A549 viability | IDH1 R132H inh | LDHA inh | Nrf2 inh | Nrf2 ARE act | 12-LOX inh
Cc1cnc(CNc2ncncc2-c2ccc(C(=O)N(C)C)cc2)cn1 | x | x | x | x | x | n
O=C(NCc1nnc2c3ccccc3c(-c3ccccc3)nn12)c1ccc(Cl)cc1 | u | n | n | 21µM | n | n
CC(C)CSC1=NSC2=NC(=O)/C(=C\c3coc4ccccc4c3=O)C(=N)N12 | n | n | n | u | n | 28.2µM
O=C(N/N=C/c1ccncc1)c1cc([N+](=O)[O-])cc([N+](=O)[O-])c1O | n | n | n | n | n | 50µM
COc1ccc(CCNc2nc(-c3cccnc3)cs2)cc1OC | n | n | n | 23.1µM | n | n
Cc1cc(C)c(NC(=O)c2nn(C)c(=O)c3ccccc23)c(Cl)c1 | x | x | n | x | x | n
N#CC1(NC(=O)CN(CCCO)CC(F)(F)F)CCCCCC1 | x | x | n | x | x | n
Cc1cc(CN(Cc2cc(C)c(O)c(C)c2)C2CCCCC2)cc(C)c1O | x | x | n | x | x | u
CC(C)CN1C(=O)/C(=C/c2ccco2)NC1=S | n | n | n | n | u | 28µM
CCc1ccc(OC(C)C(=O)N2CCC(c3nc4ccccc4s3)CC2)cc1 (centres undefined) | n | n | n | 18µM | n | u
CN(C)CCC1CCNCC1 | x | x | n | x | x | n
Cc1ccc(OCCC(=O)NC(CC(C)C)C(=O)N(C)C)cc1C (centres undefined) | x | x | n | x | x | n
CC1CCC(C(C)C)C2=C1C(C#N)(C#N)C(C#N)(C#N)C(c1ccccc1)N2 (centres undefined) | n | n | n | x | u | 39.8µM
O=C1CC(c2ccc3c(c2)OCO3)c2c(c3ccccc3[nH]c2=O)O1 (centres undefined) | x | x | n | x | x | u
Cc1cc(C)c2oc(C(=O)Nc3nnc(CC(C)C)s3)cc(=O)c2c1 | x | x | n | x | x | n
O=[N+]([O-])c1cccc(Nc2nc(-c3ccccc3)nc3ccccc23)c1 | x | x | n | x | x | n
COc1cc(/C=C2\SC(=S)N(NC(=O)c3ccc(O)c(OC)c3)C2=O)ccc1O | n | u | n | n | n | u
Cc1ccc2occ(/C=N/NC(=O)c3ccc(Cl)cc3)c(=O)c2c1 | n | n | n | n | n | n
Cc1ccc(C(=O)N2CCN(c3ccccc3)CC2)cc1S(=O)(=O)N1CCCC1 | n | n | n | 20.6µM | n | n
CCOc1ccc(CSCCNC(=S)Nc2ccccc2)cc1 | n | n | n | n | n | 44.7µM
N#C/C(=C\c1ccc(Cl)cc1Cl)c1nc(-c2cccc(Cl)c2)cs1 | n | n | n | n | n | n
Cc1ccc(NC(=O)Nc2cccc([N+](=O)[O-])c2)cc1F | u | n | n | u | n | n
CCOC(=O)c1c(-c2ccccc2)csc1NC(=O)CSc1nnc(C)s1 | n | n | n | 13µM | n | n
Cc1ccc(NC(=S)NCc2ccc3c(c2)OCO3)c(C)c1 | n | n | n | n | n | 39.8µM
Cc1ccc(C(=O)NCC2CCCN2S(=O)(=O)c2ccc(C)cc2)cc1 (centres undefined) | n | n | n | n | n | n
SMILES | A549 viability | IDH1 R132H inh | LDHA inh | Nrf2 inh | Nrf2 ARE act | 12-LOX inh
NC1CCc2nn(CC(=O)NCc3ccc4c(c3)OCO4)c(=O)n2CC1 (centres undefined) | x | x | x | x | x | 50µM
Cc1ccc(CNC(=O)CCS(=O)(=O)c2cc3c(cc2Cl)NC(=O)CO3)cc1 | n | n | n | 26µM! | n | n
COc1ccc2[nH]c3c(NCCCOC(C)C)ncnc3c2c1 | n | n | n | n | n | n
CC(=O)N1c2ccc(S(=O)(=O)NCC3CCC(C(=O)Nc4cc(C)ccn4)CC3)cc2CC1C (centres undefined) | u | n | n | 23.1µM | n | n
CN(C)C(=O)c1ccc(NC(=O)c2cc(-c3ccco3)nc3ccccc23)cc1 | n | n | n | n | 11µM | 16µM!
S=c1[nH]c2ccccc2n1CCOc1ccccc1 | n | n | n | n | n | 40µM
CCOc1[nH]c(/N=C/c2ccco2)c(C#N)c1C#N | n | n | n | n | n | 18µM
CC(=O)c1c(C)[nH]c(C(=O)C(C)Sc2ccc(F)c(Cl)c2)c1C (centres undefined) | x | x | n | x | x | 45µM
